Where “and” joins values, the source holds several entries; their conditions need not be identical. Identical values can stand only once. The source holds several records for some structures; these can differ, active in one and inactive in another. Calls of active or inactive are those of the source. Rule for the calls: active = hit-call score of the fitted dose curve at least 0.9, where 1 is the maximum; inactive = score below 0.9.

This assay in a line: APR_HepG2_StressKinase_72hr: Apredica 72-hour HepG2 Assay for Stress Kinase (AID 2282921). The settings on record: HepG2 stress kinase (phospho-c-Jun) imaging, actives raise or lower the signal. As for the experimental part:
APR_HepG2_72hr is a cell-based, multiplexed-readout assay that uses HepG2, a human liver cell line, with measurements taken at 72 hours after chemical dosing in a 384-well plate.APR_HepG2_StressKinase_72hr is one of 10 assay component(s) measured or calculated from the APR_HepG2_72hr assay. It is designed to make measurements of enzyme activity, a form of enzyme reporter, as detected with fluorescence intensity signals by HCS Fluorescent Imaging technology.Data from the assay component APR_HepG2_StressKinase_72hr was analyzed into 1 assay endpoint. This assay endpoint, APR_HepG2_StressKinase_72hr, was analyzed with bidirectional fitting relative to DMSO as the negative control and baseline of activity. Using a type of enzyme reporter, measures of protein for gain or loss-of-signal activity can be used to understand the signaling at the pathway-level as they relate to the gene . Furthermore, this assay endpoint can be referred to as a primary readout, because this assay has produced multiple assay endpoints where this one serves a signaling function. To generalize the intended target to other relatable targets, this assay endpoint is annotated to the cell cycle intended target family, where the subfamily is stress response.
Cells were treated with dimethyl sulfoxide (DMSO) as a solvent control at a final concentration of 0.5% v/v or with compounds in DMSO with a resulting final DMSO concentration of 0.5% v/v. Compound treatment was done at concentrations of 0.39, 0.78, 1.56, 3.12, 6.24, 12.5, 25, 50, 100, and 200 uM in duplicate on each plate. Cells were treated with compounds for 1, 24, or 72 hr. Carbonyl […] m-chloro-phenylhydrazone (CCCP) and taxol were used as positive controls for mitochondrial function and cytoskeletal stability, respectively; DMSO served as the negative control for this experiment. Cells were fixed by the direct addition of 50 uL formaldehyde in Hank's Balanced Salt Solution (HBSS) to a final concentration of 3.7%. After incubation in the fixation medium for 30 min at room temperature (293-298 K), cells were rinsed twice with HBSS and treated with cell permeabilization buffer (16 uL of 0.5% Triton X-100) for 10 min at room temperature (293-298 K) before labeling. For mitochondrial membrane potential and mitochondrial measurements, pre-fixed cells were incubated with 50 uL of MitoTracker Red CMXRos (Invitrogen) at a concentration of 250 nM for 30 min before fixation. In the remaining cases, post-fixed cells were labeled by incubation with a multiplexed mixture of primary antibodies in HBSS for 60 min at room temperature (293-298 K) to detect immunoreactivity of c-Jun (1:500), phospho-histone H3 (1:100), phospho-histone H2A.x (1:200), p53 (1:400), alpha-tubulin (1:200) and Hoechst 33342 (2 ug/mL). Cells were labeled for multiplexed imaging on two separate plates: a) Hoechst 33342, MitoTracker Red, phospho-histone H3, and alpha-tubulin, and b) Hoechst 33342, phospho-histone H2A.x, and c-Jun. A final rinse with HBSS (50 uL) was performed before analysis. The primary and secondary antibodies for the proteins were phospho-histone H3 (rabbit anti-phospho-histone H3 and FITC-donkey anti-rabbit IgG), phospho-histone H2A.x (mouse anti-phospho-histone H2A.x and FITC-donkey anti-mouse IgG), c-Jun (rabbit anti-phospho-c-Jun and Cy3-donkey anti-rabbit IgG), p53 (sheep anti-p53 and Cy5-donkey anti-sheep IgG), alpha-tubulin (mouse anti-alpha-tubulin and Cy5-donkey anti-mouse IgG). These antibodies are available as the CellCiphr HepG2 assay kit (Millipore).Digital images of each well were captured using a Cellomics ArrayScan VTI (Thermo Scientific Cellomics) (0.8 NA objective, 0.63x optical coupler, and XF-93 filter set) at 20x magnification. The images were acquired using the autofocus feature of the ArrayScan instrument, which entails the following steps. First, the camera focuses on channel 1 (Hoechst 33342), where nuclei are identified. Second, a Z offset of 1 um is used for capturing mitochondria (MitoTracker Red). […]
Consider `Cc1cc(Cl)ccc1OCC(=O)O`, for which the molecule was called inactive. As for `N#Cc1cc(Br)c(O)c(Br)c1`, the molecule was classed as inactive. In general, AC50 refers to the concentration at which the activity in the assay is half-maximal. Take `C=CCC1=C(C)C(OC(=O)C2C(C=C(C)C)C2(C)C)CC1=O` (stereo not given): the molecule was called inactive; the AC50 is 60.6 µM (active) and 52.5 µM (active).

On to `C=CC1(C)OC(=O)N(c2cc(Cl)cc(Cl)c2)C1=O` (stereo not given), for which the result was inactive. Consider `CNC(=O)ON=CC(C)(C)SC`, for which the molecule was called inactive.

Take `O=C(O)COc1nc(Cl)c(Cl)cc1Cl`: the molecule was classed as inactive. Consider `COC(=O)C(C)Oc1ccc(Oc2ccc(Cl)cc2Cl)cc1` (stereo not given), for which the molecule was classed as inactive.

In the case of `COc1nc(C)nc(NC(=O)NS(=O)(=O)c2ccccc2Cl)n1`, the molecule was called inactive. Same read-out and setting: as for `COc1cnc(OC)n2nc(NS(=O)(=O)c3c(OCC(F)F)cccc3C(F)(F)F)nc12`, the entry is “inactive”; as for `CC1COC(Cn2cncn2)(c2ccc(Oc3ccc(Cl)cc3)cc2Cl)O1` (stereo not given), “inactive”; as for `Oc1ccccc1-c1ccccc1`, “inactive”. On to `COc1nc(NC(C)C)nc(NC(C)C)n1`, for which the call was inactive.

As for `CC(C)(C)c1ccc(CSc2cnn(C(C)(C)C)c(=O)c2Cl)cc1`, the molecule was classed as inactive. In the case of `CO/C=C(/C(=O)OC)c1ccccc1Oc1cc(Oc2ccccc2C#N)ncn1`, the result was inactive and the AC50 is 36 µM (active).

For the molecule `CCCN(CCC)c1c([N+](=O)[O-])cc(S(N)(=O)=O)cc1[N+](=O)[O-]`, the AC50 was 54.4 µM (active) and the call was inactive. As to `C#CCOS(=O)OC1CCCCC1Oc1ccc(C(C)(C)C)cc1` (stereo not given), the molecule was called inactive. As to `CS/C(C)=N/OC(=O)N(C)SN(C)C(=O)O/N=C(\C)SC`, the molecule was called inactive. With `Fc1ccc(Oc2ccnc3cc(Cl)cc(Cl)c23)cc1`, the molecule was called inactive. As for `CCCCC(CC)COC(=O)c1ccccc1C(=O)OCC(CC)CCCC` (stereo not given), the molecule was classed as inactive. Take `CCOP(=S)(OCC)SCn1c(=O)oc2cc(Cl)ccc21`: the outcome was inactive. For the molecule `CON(C)C(=O)Nc1ccc(Cl)c(Cl)c1`, the outcome was inactive. For the molecule `COP(=S)(OC)Oc1nc(Cl)c(Cl)cc1Cl`, the outcome was inactive. Same read-out and setting: the entry for `CCc1nn(C)c(C(=O)NCc2ccc(C(C)(C)C)cc2)c1Cl` is “inactive”; for `CN(C)C(=S)SSC(=S)N(C)C` it is “inactive”. `COC(=O)c1ccccc1C(=O)OC`: the molecule was called inactive.

In the case of `COc1nc(C)nc(NC(=O)NS(=O)(=O)c2ccccc2CCC(F)(F)F)n1`, the call was inactive. For `CNC(=S)S`, the outcome was inactive. On to `O=C(O)c1nc(Cl)ccc1Cl`, for which the molecule was called inactive. Same read-out and setting: the entry for `Cc1c(F)c(F)c(COC(=O)C2C(/C=C(\Cl)C(F)(F)F)C2(C)C)c(F)c1F` (stereo not given) is “inactive”. Consider `COP(N)(=O)SC` (stereo not given), for which the molecule was classed as inactive.

On to `CCNc1nc(Cl)nc(NC(C)C)n1`, for which the outcome was inactive. On to `COC(=O)N(OC)c1ccccc1COc1ccn(-c2ccc(Cl)cc2)n1`, for which the molecule was called inactive.

In the case of `OC(c1ccc(Cl)cc1)(c1cncnc1)c1ccccc1Cl` (stereo not given), the outcome was inactive. Regarding `CCCCNC(=O)OCC#CI`, the outcome was inactive. Same read-out and setting: the entry for `CCCC1COC(Cn2cncn2)(c2ccc(Cl)cc2Cl)O1` (stereo not given) is “inactive”.

For the molecule `CCOc1cc(Oc2ccc(C(F)(F)F)cc2Cl)ccc1[N+](=O)[O-]`, the outcome was inactive.

Turning to `CC1=C(C(=O)Nc2ccccc2)SCCO1`, the outcome was inactive.
